TGFb inhibitor: TGF-b pathway inhibition; HepG2 CAGA-GFP TGF-b/SMAD3 reporter, GFP fluorescence, 18 h; TGF-beta stimulated, 500 pg/mL final; Potency, µM (series often up to 46.1 µM), actives largely listed as inhibitors; 1.2% of 410,000 active; further: nearly all actives have a fitted effect of over 65% in size
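TGF-beta reporter screen: HEPG2 CAGA-GFP, 1% FBS, 500 pg/mL TGF-beta final, 18 h; per-cell GFP summed per well; curves fitted and categorized by class.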
ATXN viability: reduces viability in counter-screen for ATXN expression inhibitors. S2 cells (HEK-293 line with an ATXN2-luciferase reporter) viability, CellTiter-Fluor protease fluorescence, 24 h. Potency, µM (titrated, usually from 56.7 µM), most hits filed as cytotoxic. 0.49% of 400,000 active. AID 651635; further: nearly all actives have a fitted effect of over 40% in size
VP16 counter: counter-screen for ROR gamma inhibitors: Gal4-VP16 reporter; 3.5% of 310,000 active; Drosophila S2 Gal4-VP16 UAS-luciferase, luminescence, 20 h; AID 2546; Potency, µM (top dose mostly 53.6 µM), hits mostly inhibitors;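 further: Gal4-VP16 expression switched on by copper sulfate through the metallothionein promoter; nearly all actives have a fitted effect of over 50% in size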
HepG2 viability: kills HepG2 cells in TGF-b inhibitor counter-screen; HepG2 CAGA-GFP viability, ATP luminescence, 18 h; Potency, µM (doses to about 46.1 µM), usual class: cytotoxic; 0.76% of 410,000 active; AID 588856
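HepG2 CAGA-GFP cells (1000/well, DMEM with 1% FBS) received compound, then TGF-beta at 500 pg/mL final, and were incubated 18 hours at 37 degrees C. Viability was read by CellTiter-Glo luminescence. Media-only wells were set as complete cell-killing and DMSO as no toxicity.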
ATXN2 expr inh: inhibitors of ATXN2 expression. AID 1745845. 0.72% of 360,000 active. Potency, µM (highest dose often 57 µM), hits mostly inhibitors. HEK-293 ATXN2-luciferase reporter, luminescence, 24 h; further: nearly all actives have a fitted effect of over 55% in size
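ATXN2-luciferase reporter cells (luciferase flanked by upstream and downstream ATXN2 gene portions) were treated 24 h at 37 °C with compounds at up to 57 uM. SteadyGlo luminescence gave expression; GF-AFC fluorescence gave viability.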
RORgamma inh: ROR gamma (mouse) transcription inhibition; Potency, µM (series often up to 53.6 µM), usual class: inhibitors; AID 2551; Drosophila S2 Gal4-RORgamma UAS-luciferase reporter, 20 h; 5.4% of 310,000 active; further: nearly all actives have a fitted effect of over 60% in size
Target sequence (P51450 whole entry, looked up, the tested form may be a part): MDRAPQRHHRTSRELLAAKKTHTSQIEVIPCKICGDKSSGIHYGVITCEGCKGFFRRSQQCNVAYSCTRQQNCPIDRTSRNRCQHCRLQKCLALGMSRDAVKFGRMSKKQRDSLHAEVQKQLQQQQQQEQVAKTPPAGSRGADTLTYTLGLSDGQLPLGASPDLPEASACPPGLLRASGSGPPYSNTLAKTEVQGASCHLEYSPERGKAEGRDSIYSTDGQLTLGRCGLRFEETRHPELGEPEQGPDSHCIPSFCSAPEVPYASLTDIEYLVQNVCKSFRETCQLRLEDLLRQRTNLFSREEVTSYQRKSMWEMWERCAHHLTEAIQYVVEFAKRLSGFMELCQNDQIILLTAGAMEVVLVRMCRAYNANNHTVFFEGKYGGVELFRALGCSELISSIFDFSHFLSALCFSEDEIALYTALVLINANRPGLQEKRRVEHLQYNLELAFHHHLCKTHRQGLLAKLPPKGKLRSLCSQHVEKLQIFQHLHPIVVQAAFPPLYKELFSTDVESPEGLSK
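ROR gamma transcriptional activity was tracked as Gal4-UAS luciferase output in stably transfected Drosophila Schneider cells, with compound added 1 hr before 700 uM copper sulfate induction and a 20 hr ambient-temperature incubation.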
Hits are given with their value; - = inactive; ? = inconclusive; . = not tested or not shown. Most compounds without a hit are left out; they make up all but 6.3% or so of the library. The call rests on the fitted dose curve; in most records, active means well fitted curve in the direction sought with a large enough effect; inconclusive means small, poorly fitted or top-dose-only effect, or another doubt; inactive means no such curve, though single readings can be large; an effect the other way counts as inactive or inconclusive.

SMILES	TGFb inhibitor	ATXN viability	VP16 counter	HepG2 viability	ATXN2 expr inh	RORgamma inh
CSc1cc(-c2ccc(Cl)cc2)c(C(=O)NC(C)C)s1	-	-	-	-	-	-
Cc1c(C(=O)N(CCO)C(C)C)cnn1-c1ncc2c(n1)-c1ccccc1CCC2	.	-	.	.	.	.
Cc1ccc(Nc2nc(CSc3n[nH]c(N)n3)cs2)cc1	-	-	-	-	-	13µM
CCOC(=O)c1c(C)[nH]c(C(=O)N/N=C\c2ccccc2Cl)c1C	-	-	?	-	-	8.91µM
CCCCCc1c(-c2ccccc2OC)ncn1CCc1ccccc1OC	.	.	.	.	-	.
Cc1cc(/N=C/C=C2/N(C)c3ccccc3C2(C)C)n(CCC#N)n1	-	.	.	-	?	.
O=C(CCc1ccccc1)NC(=S)Nc1ccccc1Br	?	.	?	-	-	3.5µM
COc1cc(-c2noc(-c3ccc(N4CCOCC4)c([N+](=O)[O-])c3)n2)cc(OC)c1OC	-	-	.	-	-	.
CCOC(=O)[C@]12CCCC=C1N(Cc1cccc3ccccc13)C(=O)[C@H](CC(=O)NCCCN1CCCC1=O)C2	.	-	.	.	-	.
CCOC(=O)c1sc(Nc2nc3ccc(OC)cc3s2)cc1C	?	-	-	-	-	?
Cc1cc(C)cc(Nc2cc(C(=O)NCc3ccccc3)c3ccccc3n2)c1	?	-	.	-	-	.
CC(C)N1C(=O)N(c2cccc(Cl)c2)C(C)(O)CC1(C)C (configuration not stated)	-	-	-	-	-	7.94µM
COc1ccc(C(CNC(=O)c2ccc(-c3ccccc3Cl)o2)N2CCCC2)cc1 (configuration not stated)	?	.	.	11µM	.	.
CCOC(=O)Cn1c(COc2ccccc2OC)[n+](C)c2ccccc21	-	-	.	-	.	.
O=C(N/N=C\c1ccc(Cl)s1)c1ccc(Cn2cccn2)o1	-	-	-	-	-	10µM
O=C(COc1ccc(/C=N/NC(=O)c2cc3ccccc3o2)cc1Br)Nc1ccccc1	3.5µM	10µM	2.2µM	-	?	3.2µM
COc1cccc(NC(=S)N/N=C2\CC(C)(C)Oc3ccc(O)cc32)c1	-	?	4.47µM	-	.	7.08µM
CCn1c(-c2ccc3[nH]c(C)c(C)c3c2)n[nH]c1=S	-	-	13µM	-	-	11µM
CCOc1ccc(/C=C/c2ccc3ccccc3[n+]2C)cc1OCC	-	.	.	-	.	.
COc1cc2c3nnc(-c4ccc(F)cc4)c-3cn(Cc3cccc(F)c3)c2cc1OC	-	.	-	-	-	?
Cc1cc(O)c(C(C)C)cc1Cl	.	-	-	.	-	-
CCCCCCOC(=O)C(C#N)c1nc2ccccc2nc1N1CCOCC1 (configuration not stated)	-	?	-	-	-	-
CC(=O)N/C(N)=N/c1nc2cc(C)ccc2o1	-	-	?	-	.	11µM
CCOC(=O)c1nn(-c2ccccc2)c(C(=O)OCC)c1N	-	-	-	-	-	1.3µM
Cc1cccc(NC(=S)N2CCC(c3nc4ccccc4o3)CC2)c1C	-	-	?	-	-	10µM
SMILES	TGFb inhibitor	ATXN viability	VP16 counter	HepG2 viability	ATXN2 expr inh	RORgamma inh
O=C(Nc1ccncc1)c1ccc(Cl)c(S(=O)(=O)N2CCc3ccccc32)c1	-	?	.	-	?	.
O=C(C[N+]1(CCO)CCOCC1)c1cccs1	-	.	.	-	.	.
COc1ccc2c(CN(C)Cc3ccccc3)cc(=O)oc2c1	-	-	.	-	-	.
CC1=CC(C)(C)NC(=S)N1CCO	-	-	.	-	-	.
Cc1nn(-c2cc(N3CCCCC3)ccc2N)c(=O)c2ccccc12	-	-	-	-	-	-
CC(=O)Nc1ccc2cc3ccc(NC(C)=O)cc3nc2c1	-	.	-	13µM	-	-
CC(C)(C)OC(=O)NCc1ccc(CNC(=O)c2[nH]cnc2C(=O)N[C@@H](Cc2ccccc2)C(=O)OCc2ccccc2)cc1	?	-	?	-	-	11µM

High-throughput results deposited in PubChem BioAssay by National Center for Advancing Translational Sciences (NCATS).
